Test systems include NCI-H23 lung; NCI-H226 lung; NCI-H322M lung; HOP-62 NSCLC; NCI-H460 lung; HOP-92 NSCLC; NCI-H522 lung; A549/ATCC NSCLC; 786-0 renal; COLO 205 colon.
Test in all cases: NCI-60 one-dose screen, 48 h (100 = growth as untreated, 0 = no growth, -100 = all killed)
What all share (settings): 10 µM unless noted

Compounds without any hit were thinned out: in the full panel of roughly 83,000, 20% have a hit.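 Note: values are percent growth. 100 is the growth of untreated cells, values between 100 and 0 indicate rising inhibition; between -100 and 0 indicates cell death.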 A number with no mark means an inactive call. Active and inactive are the calls of the source. Rule for the calls: active = growth percent below 10; inactive = the rest.

Drawing on PubChem BioAssay (NCI), this text covers growth for 13 molecules.

Take `COC(CC(F)F)c1cn(S(=O)(=O)c2ccc(C)cc2)c2ccccc12` (stereo not given): the growth with NCI-H23 lung was 52%; in the assay with NCI-H226 lung, 75.9%; in the assay with NCI-H322M lung, 27.8%; with HOP-62 NSCLC, 34.1%; in the assay on NCI-H460 lung it was 11.6%; in the assay on HOP-92 NSCLC it was 40.8%. The growth is 42.7% with NCI-H522 lung, 33.9% in the assay on A549/ATCC NSCLC, 35.3% with 786-0 renal and 3.62% (active) in the assay on COLO 205 colon.

In the case of `CC(C)(Sc1cc(C(C)(C)C)c(O)c(C(C)(C)C)c1)Sc1cc(C(C)(C)C)c(OC(=O)CCCC(=O)O)c(C(C)(C)C)c1`, the growth with NCI-H23 lung is 39.9%; in the assay on NCI-H226 lung it was 66.2%; in the assay with NCI-H322M lung, 60.4%; in the assay on HOP-62 NSCLC it was 67%; with NCI-H460 lung, 37%; in the assay with HOP-92 NSCLC it was 40.2%. The growth in the assay with NCI-H522 lung was 46.4%; in the assay with A549/ATCC NSCLC, 35%; with 786-0 renal it was 56.1%; in the assay on COLO 205 colon, 64.3%.

With `COc1cccc(/C=C2\COc3ccc(O)c(O)c3C2=O)c1`, the growth with NCI-H23 lung was 47%; in the assay on NCI-H226 lung it was 79.1%; in the assay with NCI-H322M lung, 36.4%; in the assay on HOP-62 NSCLC it was 4.02% (active); in the assay with NCI-H460 lung, 28.7%; in the assay with HOP-92 NSCLC, -12% (active). For the same molecule, the growth in the assay with NCI-H522 lung was -67% (active); with A549/ATCC NSCLC, 47.6%; in the assay on 786-0 renal, -38.1% (active); with COLO 205 colon, 43.3%.

Regarding `COc1ccc(C(=O)Nc2cccc(-c3cc(=O)c4c(OC)c(OC)c(OC)cc4o3)c2)cc1`, the growth in the assay on NCI-H23 lung was 57.5%; with NCI-H226 lung it was 69.9%; with NCI-H322M lung, 55.1%; in the assay on HOP-62 NSCLC, 72.5%; in the assay on NCI-H460 lung, 42.1%; with HOP-92 NSCLC it was 6.67% (active). The growth was 44.5% with NCI-H522 lung, 64.7% in the assay on A549/ATCC NSCLC, 55% in the assay on 786-0 renal and 73.1% in the assay with COLO 205 colon.

Turning to `Cc1[nH]c(C(=O)Nc2ccc(C(=O)N3CCN(c4cc5c(cc4F)c(=O)c(C(=O)O)cn5C4CC4)CC3)cc2OC(C)C)c(Cl)c1Cl`, the growth is 78.4% in the assay on NCI-H23 lung; 96.5% in the assay on NCI-H226 lung; 90.3% in the assay on NCI-H322M lung; 97.8% in the assay on HOP-62 NSCLC; 8.48% (active) in the assay on NCI-H460 lung; 46.5% with HOP-92 NSCLC. The growth in the assay on NCI-H522 lung was 82.1%; in the assay on A549/ATCC NSCLC it was 38.4%; with 786-0 renal, 79.8%; with COLO 205 colon, 114%.

For `CCCCNC(=O)Oc1ccc(/C(=C(/C)Cc2ccc(OC)cc2)c2ccc(OCCN3CCCC3)cc2)cc1`, the growth in the assay on NCI-H23 lung is 85.9%; with NCI-H226 lung, 94.7%; in the assay with NCI-H322M lung, 81.6%; with HOP-62 NSCLC it was 79.1%; in the assay on NCI-H460 lung it was 17.7%; with HOP-92 NSCLC it was 49%. Also, the growth was 55.5% in the assay on NCI-H522 lung, 48.7% in the assay on A549/ATCC NSCLC, 59.8% with 786-0 renal and -57.4% (active) in the assay on COLO 205 colon.

For `CCn1c(SCC(=O)N/N=C(\C)c2ccc(Cl)cc2)nc2c1c(=O)n(C)c(=O)n2C`, the growth is 102% in the assay on NCI-H23 lung; 99.7% in the assay with NCI-H226 lung; 96.9% in the assay on NCI-H322M lung; 91.8% with HOP-62 NSCLC; 101% in the assay with NCI-H460 lung; 103% in the assay with HOP-92 NSCLC. The growth was 97.7% in the assay on NCI-H522 lung, 104% in the assay with A549/ATCC NSCLC, 101% in the assay on 786-0 renal and 107% in the assay on COLO 205 colon.

Take `COc1ccc2c(c1)N(CCO)C1=C(C(=O)OC1)C2c1cccc(F)c1` (stereo not given): the growth in the assay on NCI-H23 lung is 25.6%; with NCI-H226 lung it was 45%; with NCI-H322M lung it was 46.5%; in the assay on HOP-62 NSCLC, 36.9%; in the assay on NCI-H460 lung, 6.1% (active); with HOP-92 NSCLC, 57.4%. Also, the growth is 6.05% (active) in the assay on NCI-H522 lung, 16.1% in the assay on A549/ATCC NSCLC, 27.9% with 786-0 renal and -22.6% (active) with COLO 205 colon.

Regarding `N#Cc1c(-c2ccccc2)[nH]c2ncc(-c3ccccc3)n2c1=O`, the growth in the assay with NCI-H23 lung was 76.9%; with NCI-H226 lung it was 86.3%; with NCI-H322M lung, 88.6%; with HOP-62 NSCLC, 75.6%; in the assay on NCI-H460 lung, 91.1%; in the assay with HOP-92 NSCLC, 80.7%. Moreover, the growth in the assay with NCI-H522 lung was 76.9%; with A549/ATCC NSCLC it was 90.6%; in the assay with 786-0 renal, 92.3%; in the assay on COLO 205 colon, 94.7%.

Turning to `C=C(C)[C@@H]1CC[C@]2(CO)CC[C@]3(C)[C@H](CC[C@@H]4[C@@]5(C)CC[C@H](NCO)C(C)(C)[C@@H]5CC[C@]43C)[C@@H]12`, the growth is -20.9% (active) in the assay with NCI-H23 lung; 72.5% in the assay with NCI-H226 lung; -83.7% (active) in the assay with NCI-H322M lung; -61.9% (active) in the assay on HOP-62 NSCLC; -86.1% (active) with NCI-H460 lung; 42.2% in the assay with HOP-92 NSCLC. The growth with NCI-H522 lung was -42.7% (active); with A549/ATCC NSCLC, -45.7% (active); in the assay on 786-0 renal it was -94% (active); in the assay on COLO 205 colon, -57.1% (active).

For `CCCCNC(=O)CC1=C(C)/C(=C/c2[nH]c(-c3ccc[nH]3)cc2OC)N=C1C`, the growth is 48.6% in the assay with NCI-H23 lung; 36.7% in the assay with NCI-H226 lung; 50% in the assay on NCI-H322M lung; 50.5% in the assay on HOP-62 NSCLC; 7.8% (active) in the assay on NCI-H460 lung; -19.8% (active) with HOP-92 NSCLC. The growth in the assay with NCI-H522 lung was 17%; in the assay on A549/ATCC NSCLC, 12.4%; with 786-0 renal, 16.1%; with COLO 205 colon, 17.2%.

Turning to `CC1(C)COB(OCC(C)(C)COB2OCC(C)(C)CO2)OC1`, the growth was 101% in the assay with NCI-H23 lung; 100% in the assay with NCI-H226 lung; 92.2% with NCI-H322M lung; 108% in the assay on HOP-62 NSCLC; 107% in the assay with NCI-H460 lung; 87.9% in the assay with HOP-92 NSCLC. Moreover, the growth with NCI-H522 lung is 106%; in the assay with A549/ATCC NSCLC it was 100%; in the assay with 786-0 renal it was 104%; in the assay on COLO 205 colon, 109%.

Turning to `C=C1C(=O)O[C@H]2[C@H]1CC/C(COC(=O)/C=C\C(=O)NCc1ccc(Cn3c(=O)sn(CCI)c3=O)cc1)=C\CC[C@@]1(C)O[C@@H]21`, the growth in the assay with NCI-H23 lung is 84.1%; with NCI-H226 lung it was 83%; with NCI-H322M lung, 86.6%; in the assay with HOP-62 NSCLC, 130%; with NCI-H460 lung, 91.9%; in the assay with HOP-92 NSCLC it was 46%. The growth in the assay on NCI-H522 lung was -84% (active); with A549/ATCC NSCLC it was 98.1%; in the assay on 786-0 renal, 37.4%; in the assay with COLO 205 colon, -32.8% (active).
